High-throughput results deposited in PubChem by several laboratories.
Mtb FBA inh: Mtb FBA enzyme inhibitors, primary screen, biochemical, fluorescence, strain H37Rv. Fructose-bisphosphate aldolase (Mycobacterium tuberculosis (strain ATCC 25618 / H37Rv)), …. purified M. tuberculosis FBA, fluorescence read-out. inhibition, % at 1 µM. 360,000 compounds, 2.3% hits; in the data active = inhibition above about 27%
Mtb betalactam: beta-lactam sensitization of Mtb H37Rv, H37Rv. M. tuberculosis H37Rv growth with meropenem, percent inhibition. inhibition, % at 25 µM. AID 434955, 2010. 330,000 compounds, 0.27% hits; call rule not given here;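 also: growth measured after seven days incubation then overnight dye step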
GDH-TPI counter: GDH-TPI coupling enzyme inhibitors, primary screen, artefact control for M. tuberculosis FBA inhibitor project, biochemical, absorbance, full deck | GDH-TPI coupled enzyme counterscreen, NADH absorbance | inhibition, % at 4.8 µM | 360,000 compounds, 1.2% hits
RecA intein inh: Mtb RecA intein splicing inhibitors, primary screen, biochemical, fluorescence, HTS | Protein RecA (Mycobacterium tuberculosis (strain ATCC 25618 / H37Rv)), P9WHJ3 | cell-free RecA intein splicing | inhibition, % (no concentration beside the values) | 290,000 compounds, 0.75% hits | AID 2221, 2009; in the data active = inhibition above about 30%
Target sequence (P9WHJ3 whole entry, looked up): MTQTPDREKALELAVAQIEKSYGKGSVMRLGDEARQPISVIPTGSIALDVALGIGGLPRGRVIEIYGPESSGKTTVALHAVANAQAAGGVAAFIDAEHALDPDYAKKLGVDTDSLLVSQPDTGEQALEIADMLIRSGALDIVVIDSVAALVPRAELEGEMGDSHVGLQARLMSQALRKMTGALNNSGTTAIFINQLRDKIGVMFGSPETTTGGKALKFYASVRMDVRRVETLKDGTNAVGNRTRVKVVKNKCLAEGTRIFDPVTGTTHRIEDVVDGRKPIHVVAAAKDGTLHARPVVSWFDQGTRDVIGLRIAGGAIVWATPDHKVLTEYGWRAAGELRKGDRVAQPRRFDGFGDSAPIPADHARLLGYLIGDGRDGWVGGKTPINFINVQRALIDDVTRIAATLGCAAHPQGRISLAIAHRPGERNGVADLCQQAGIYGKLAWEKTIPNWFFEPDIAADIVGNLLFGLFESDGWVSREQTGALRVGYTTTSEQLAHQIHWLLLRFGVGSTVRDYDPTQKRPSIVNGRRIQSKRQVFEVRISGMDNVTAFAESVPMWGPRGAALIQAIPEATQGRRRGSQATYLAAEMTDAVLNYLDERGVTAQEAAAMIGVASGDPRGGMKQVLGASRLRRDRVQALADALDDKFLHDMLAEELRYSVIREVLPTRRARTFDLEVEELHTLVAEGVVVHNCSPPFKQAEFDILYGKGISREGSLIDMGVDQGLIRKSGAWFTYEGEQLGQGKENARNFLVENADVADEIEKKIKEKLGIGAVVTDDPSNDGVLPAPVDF
CCHFV vOTU inh: CCHFV vOTU protease inhibitors, primary screen, biochemical, Pep-AMC substrate, fluorescence | 370,000 compounds, 0.55% hits | AID 651958, 2012 | Crimean-Congo hemorrhagic fever virus L polyprotein viral ovarian tumor (vOTU) protease … | inhibition, % at 11.5 µM
Hits are given with their value; i = inactive; ? = inconclusive; nt = no result shown; + = active, no number. Shown are actives, neighbours in structure and some others; about 4.2% of the full set was active somewhere. Rule as the data show it, unless noted: active = inhibition above about 30%; inactive = the rest.

SMILES | Mtb FBA inh | Mtb betalactam | GDH-TPI counter | RecA intein inh | CCHFV vOTU inh
CC(Oc1ccc2oc(-c3ccccc3)c(C(=O)O)c2c1)C(=O)O (stereo not given) | + | i | i | i | i
Cn1c(O)c(C=NC2CCCCCC2)c(=O)[nH]c1=S | i | i | 31.7 | i | i
Cc1ccc(-c2nc3ncccn3c2NC(=O)c2ccccc2)cc1 | nt | nt | nt | nt | i
COc1cc2c(c(OC)c1OC)C1(CCCCC1)CC2NS(=O)(=O)C(C)C (stereo not given) | nt | nt | nt | nt | i
COC(=O)c1cc(S(=O)(=O)N2CCOCC2)c(Cl)cc1N1CCOCC1 | i | i | i | nt | i
CCOC(=O)[C@]12CCCC3=C1N(CCC3)C(=O)[C@@H](CC(=O)N1CCN(C(=O)c3ccco3)CC1)C2 | nt | nt | nt | nt | i
COC(=O)[C@H](C(C)C)N(CCc1cn(Cc2ccccc2)nn1)S(=O)(=O)c1ccccc1Br | nt | nt | nt | nt | i
O=C(Nc1ncc2c(n1)-c1ccccc1OC2)c1ccccc1Cl | 113.4 | i | i | i | i
C#CCNC(=O)C[C@H]1C(=O)N(CCCOC)C2=CCCC[C@@]21C(=O)OCC | nt | nt | nt | nt | i
CN(C)c1ccc(NC(=O)Nc2ccc3c(c2)c(=O)n(C)n3Cc2ccc(Cl)cc2)cc1 | i | nt | i | nt | i
O=c1c2c(nc3c(-c4cccc(Br)c4)c[nH]n13)CCCC2 | i | i | i | nt | i
O=C(C[C@H]1C[C@H](C(=O)N2CCOCC2)[C@@]2(CCC3CCCC3)c3[nH]c4cc(-c5ccco5)ccc4c3CCN2C1=O)NCCN1CCOCC1 | 41 | nt | i | nt | i
CCOc1cc(C=C2C(=O)NC(=S)NC2=O)ccc1O | i | nt | 34 | nt | i
Cc1cc(=O)oc2c3c(cc(OCC(=O)Nc4ccc(CCO)cc4)c12)OC(C)(C)CC3 | 157 | i | i | i | i
O=c1c(Cl)c(Nc2cccc(Cl)c2)cnn1-c1nc2ccccc2s1 | i | ? | i | i | i
c1ccc(-c2ccc3[nH]ccc3c2)cc1 | i | i | i | nt | i
COc1cc(C2NC(=O)C(C#N)=C(Nc3cccc(C)c3)S2)ccc1O (stereo not given) | i | i | i | 87.0 | i
COc1ccc(CCNc2oc(-c3ccccc3OC)nc2C#N)cc1 | + | i | i | i | i
COc1ccc(CCNc2oc(-c3ccc(OC)c(OC)c3)nc2C#N)cc1 | + | i | 36 | i | i
CC1CCC(NC(=O)c2cc(C3CC3)nn2-c2ccccc2)CC1 (stereo not given) | + | i | i | nt | i
Cc1cc(NC(=O)c2sc(Nc3ccc(F)c(Cl)c3)nc2N)no1 | i | i | i | i | i
Cc1nc(Nc2ccc(S(N)(=O)=O)cc2)sc1C(=O)Nc1ccccc1 | i | i | 34.9 | i | i
O=C(O)c1ccc(N=c2oc3cc(O)ccc3cc2C(=O)NCc2ccccc2)cc1 | + | i | i | i | i
N[C@H](C(=O)N1CCC[C@@H]1C(=O)N1CCC2CCN(S(=O)(=O)c3ccccc3)CC21)c1ccccc1 (stereo not given in full) | nt | nt | nt | nt | i
CSc1nc(N)c2c(n1)OC(N)=C(C#N)C2c1cccnc1 (stereo not given) | i | i | i | i | i
SMILES | Mtb FBA inh | Mtb betalactam | GDH-TPI counter | RecA intein inh | CCHFV vOTU inh
CCN(CC)CCn1c(SCC(=O)Nc2cccc(OC)c2)nc2c(sc3ccccc32)c1=O | i | i | i | i | i
COCCOC(=O)c1c(N)n(Cc2ccccc2)c2nc3ccccc3nc12 | + | i | i | i | i
CCOC(=O)N1CCC(NC(=S)Nc2ccc3nc(N4CCN(CC)CC4)cc(C)c3c2)CC1 | i | i | 35 | i | i
CC(Oc1ccc(Cl)cc1)C(=O)Nc1ccc(S(=O)(=O)Nc2nccs2)cc1 (stereo not given) | 107 | i | i | i | i
Cc1cc(C(F)(F)F)n(-c2nc(C(=O)NN)cs2)n1 | i | i | i | i | i
CCc1ccc(-c2cnc3nc[nH]c(=O)c3n2)cc1 | 135 | i | i | i | i
CCOC(=O)c1c(-c2ccc(OC)cc2)oc2ccc(OCC(N)=O)cc12 | + | i | i | i | i
COCCCNC(=O)COc1cc2c(c3oc(=O)c(C)c(C)c13)CCC(C)(C)O2 | + | i | i | i | i
Cn1c(N/N=C/c2c[nH]c3ccccc23)nc2ccccc21 | i | i | 58.1 | i | i
CN(C)c1ccc(C=Nc2ccccc2)cc1 | i | i | 46 | i | i
Cc1csc(NC(=O)c2ccc(COc3ccc(Cl)c(Cl)c3)o2)n1 | nt | nt | nt | nt | i
COc1ccc(NC(=O)C#Cc2ccccc2)cc1OC | i | i | 34 | i | i
C=CCN=C1S/C(=C/c2cccc([N+](=O)[O-])c2)C(=O)N1CC=C | i | i | i | i | i
COc1ccc(-c2nc(C#N)c(NC(C)c3ccccc3)o2)cc1OC (stereo not given) | 144 | i | i | i | i
COc1ccc(C2CC(=O)C3=C(C2)Nc2ccccc2NC3c2coc3ccccc3c2=O)cc1OC (stereo not given) | i | i | 40.1 | nt | i
COc1cc(/C=C/C(=O)O)ccc1O | i | i | i | i | i
O=C(C1CCCN1S(=O)(=O)c1ccc(Br)s1)N1CCN(c2ccccc2)CC1 (stereo not given) | nt | nt | nt | nt | i
O=C(N/N=C/c1ccc(-c2ccc([N+](=O)[O-])cc2)o1)c1cccnc1 | i | i | 33.2 | i | i
COc1ccc(C2(C)NC(=O)N(CC(=O)Nc3ccc(-c4nc5ccc(C)cc5s4)cc3)C2=O)cc1 (stereo not given) | i | i | i | i | i
CC(/C=N/NC(=O)c1nnn(-c2nonc2N)c1CN(C)C)=C\c1ccco1 | i | i | 35.2 | i | i
CC1=N/C(=C\c2ccc(OC(C)C)cc2)C(=O)N1c1ccc(C(=O)O)cc1 | i | i | 33.5 | i | i
O=C(NCCc1ccccc1)c1ccc(Sc2ccccc2Cl)c([N+](=O)[O-])c1 | nt | nt | nt | nt | i
Cc1cc(C(=O)OCC(=O)N2CC(C)OC(C)C2)c2ccccc2n1 (stereo not given) | i | i | i | i | i
COc1ccccc1OCCn1cc(/C=N/NC(=O)c2ccncc2)c2ccccc21 | i | i | 54 | nt | i
COc1cc2cc(CN(Cc3cccnc3)C(=O)Nc3ccccc3)c(=O)[nH]c2cc1OC | i | i | i | i | i
SMILES | Mtb FBA inh | Mtb betalactam | GDH-TPI counter | RecA intein inh | CCHFV vOTU inh
CC(C)(C)N(Cc1cn(Cc2ccccc2)nn1)S(=O)(=O)c1ccccc1Br | nt | nt | nt | nt | i
O=C1CSC(=S)N1/N=C/c1cccnc1 | i | i | 57 | i | i
CC(C)[C@H]1/C(=C/C2CC2)N2C(=O)C[C@@H](c3ccccc3)N=C2N1Cc1ccc2c(c1)OCO2 | nt | nt | nt | nt | i
CCN1CCN(Cc2c(O)ccc3c(=O)c(-c4ccccc4OC)coc23)CC1 | 118.8 | i | i | i | i
CC(NC(=O)c1ccccc1N)c1ccccc1 (stereo not given) | 46.9 | i | i | i | i
Oc1ccc(/C=N/Nc2cc(N3CCOCC3)nc(N3CCOCC3)n2)cc1 | i | i | 58 | i | i
